Screening data from PubChem.
In the library only some 1.4% were active in any assay of this set; here they are far more common.
p53 reactivation = re-activators of mutant p53; H1299 p53-A138V BP100-luciferase reporter, luminescence, 24 h; Potency, µM (top dose mostly 92.2 µM), without a hit: top-dose activity change, positive = activation, usual class: activators; actives 0.063% (n = 320,000); AID 504706; note: potency is the fitted concentration of half-maximal effect; % of control where 0% means no effect; nearly all actives have a fitted effect of over 45% in size
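p53-null H1299 cells stably carrying temperature-sensitive p53-A138V and a BP100-luciferase reporter were pinned with compounds (4-point, 1:5 series) and held 24 hrs at 37 deg C. Luminescence was read 10 min after detection reagent.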
uPA surface inh = blocks generation of uPA at the cell surface | actives 0.31% (n = 330,000) | cell surface uPA generation assay, qHTS | Potency, µM (titrated, usually from 38.3 µM), for the others: at the highest dose activity change, negative = inhibition, most hits filed as inhibitors; active = well fitted inhibition curve with a large enough effect; inconclusive = small, poorly fitted or top-dose-only effect; inactive = no such curve, though single readings can be large or run the other way; tested in mouse RAW 264.7 cells; note: potency is the fitted concentration of half-maximal effect; % is set by controls: 0 for no effect and ±100 for the full control effect; nearly all actives have a fitted effect of over 55% in size
KCNH2 WT inh = blocks the wildtype human KCNH2 potassium channel | actives 0.37% (n = 340,000) | activity change, % at 1.84 µM | Q12809 | U2OS, BacMam KCNH2, thallium flux FluxOr; stronger effect = lower value;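 active = maximum activity change below -70%; inconclusive = maximum activity change between -70% and -50%; inactive = maximum activity change above -50%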; note: % is set by controls: 0 for no effect and ±100 for the full control effect
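U2OS cells transduced with wild-type KCNH2 virus are loaded with FluxOr dye for 45 min, and thallium flux is measured in kinetic reads before and after stimulation buffer. Rate constants are normalized to DMSO controls.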
Mm-Cpn inhibitor = M. maripaludis TRiC chaperonin inhibition. purified Mm-Cpn ATPase, ADP Transcreener TR-FRET. Potency, µM (highest dose often 76.9 µM), inactives show at the highest dose activity, negative = inhibition, hits mostly inhibitors. actives 0.031% (n = 330,000). AID 504842; note: potency is the fitted concentration of half-maximal effect; % is set by controls: 0 for no effect and ±100 for the full control effect; nearly all actives have a fitted effect of over 80% in size
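ATPase turnover read by TR-FRET ADP competition (Eu cryptate antibody/ADP-d2, 665/590 nm): 10uM ATP final, 25nM Mm-CPN final, 30 min 37degC after 10-min compound preincubation, pH 7.4 Tris/KCl/MgCl2/DTT buffer.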
KCNH2 3.1 block = blocks the human KCNH2 3.1 channel isoform | U2OS KCNH2 3.1, thallium flux FluxOr; stronger effect = lower value | activity change, % (tested at about 1.8 µM) | actives 0.95% (n = 340,000);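 active = maximum activity change below -70%; inconclusive = maximum activity change from -70% to -50%; inactive = maximum activity change above -50%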;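 note: thallium influx rate constant from kinetic fluorescence after stimulation buffer; % is set by controls: 0 for no effect and ±100 for the full control effect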
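Thallium flux via FluxOr fluorescence (Red40 quencher, 45 min loading) in U2OS cells virally expressing the KCNH2 3.1 isoform (1.77 x 10^8 /mL virus, overnight at 37 C). Rate constants from 2-min kinetic reads post-stimulation, normalised to positive and negative controls.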
ASM inhibitor = blocks human secretory acid sphingomyelinase; P17405; Potency, µM (series often up to 57.5 µM), for the others: at the top dose activity change, negative = inhibition, hits mostly inhibitors; actives 0.006% (n = 340,000); placental ASM, HMU-PC fluorogenic substrate, 60 min; note: potency is the fitted concentration of half-maximal effect
Target sequence (P17405 47-631 limits assumed): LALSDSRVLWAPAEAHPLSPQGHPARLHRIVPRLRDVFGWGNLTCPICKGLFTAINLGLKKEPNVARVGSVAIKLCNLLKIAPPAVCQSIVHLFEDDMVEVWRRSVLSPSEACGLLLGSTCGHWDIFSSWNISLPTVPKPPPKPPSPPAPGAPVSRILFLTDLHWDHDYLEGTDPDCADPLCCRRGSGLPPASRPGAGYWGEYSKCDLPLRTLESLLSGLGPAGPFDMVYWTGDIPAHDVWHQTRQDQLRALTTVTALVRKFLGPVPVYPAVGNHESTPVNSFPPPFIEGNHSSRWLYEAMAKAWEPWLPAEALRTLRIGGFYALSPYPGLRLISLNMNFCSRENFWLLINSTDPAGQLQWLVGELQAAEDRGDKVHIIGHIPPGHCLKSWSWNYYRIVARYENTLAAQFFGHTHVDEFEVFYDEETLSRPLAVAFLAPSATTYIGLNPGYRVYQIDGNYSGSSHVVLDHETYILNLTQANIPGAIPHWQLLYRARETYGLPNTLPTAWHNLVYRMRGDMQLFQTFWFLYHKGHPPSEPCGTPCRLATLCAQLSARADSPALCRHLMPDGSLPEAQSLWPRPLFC
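HMU-PC0 cleavage (9 uM final) by human placental ASM, 60 min at 37 °C following 10 min compound exposure at RT; stopped at pH 10, fluorescence Ex 386/Em 447 nm.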
* = called active by the depositor; i = inactive; ? = inconclusive; / = not tested or not shown. Unless noted, calls come from the whole dose curve; as a rule, active = well fitted curve in the direction sought with a large enough effect; inconclusive = small, poorly fitted or top-dose-only effect, or another doubt; inactive = no such curve, though single readings can be large; an effect the other way counts as inactive or inconclusive.

SMILES	p53 reactivation	uPA surface inh	KCNH2 WT inh	Mm-Cpn inhibitor	KCNH2 3.1 block	ASM inhibitor
CN1CCc2nc(N)c(C#N)c(-c3ccccc3)c2C1	0%	3%	-2	-1%	-26	7%
C=C1[C@@H](O)[C@H](Cc2ccccc2)N(Cc2ccccc2Br)S1(=O)=O	/	10µM*	2	/	12	-1%
C/C=C/c1ccc2c(c1)OCO2	-9%	15%	-10	3%	10	2%
COC(=O)C1=C(c2ccc(S(C)(=O)=O)cc2)C[C@@H]2CC[C@H]1N2C(=O)N1CCC(C)CC1	/	-3%	-14	/	-99*	0%
Cc1ccsc1C(=O)C1CCCN(Cc2ccccc2O)C1 (stereo unspecified)	-4%	-2%	28	-1%	-1	2%
COc1ccc2[nH]c3c(c2c1)CCN1C(=O)C(CC(=O)NCc2ccco2)C[C@H](C(=O)N(C(C)C)C(C)C)[C@@]31C (stereo partly specified)	-8%	?	-7	-3%	10	1%
Nc1ccc(CCN2CCN(c3cccc(C(F)(F)F)c3)CC2)cc1	/	-15%	9	/	-72*	-1%
Cc1ccc(NC(=O)c2ncn(CC(=O)NCc3ccc4c(c3)OCO4)n2)cc1C	?	-24%	1	1%	-6	-4%
CC(C)(C)C1CCc2sc(C(=O)NNC(=O)CCl)cc2C1 (stereo unspecified)	29%	?	-45	-1%	3	3%
O=P(O)(O)/C=C(\Cl)c1ccccc1	-4%	-3%	-2	1%	8	22µM*
CCOP(=O)(OCC)/C(C#N)=C/c1ccc(-c2ccc(F)cc2F)o1	-2%	1%	3	1%	4	77%
CCCCn1c(NS(=O)(=O)c2ccccc2)c(C(=O)OCC)c2nc3ccccc3nc21	-14%	5%	8	45µM*	4	i
Cc1ccc(-c2cc(-c3ccc(C)cc3)[n+](-c3ccccc3)c(-c3ccc(C)cc3)c2)cc1	-16%	?	-36	-7%	-44	-3%
O=c1cc(C(F)(F)F)c2cc3c4c(c2o1)CCCN4CCC3	8%	-3%	-72*	-4%	-109*	87%
O=C(NCc1ccco1)c1cccc2c1C(=O)c1ccc(/C=C/c3ccccc3)cc1S2(=O)=O	-6%	?	-2	-3%	-6	-2%
O=C(/C=C/c1ccccc1)NC(NC(=S)Nc1cc(Cl)ccc1Cl)C(Cl)(Cl)Cl (stereo unspecified)	-5%	?	-7	0%	-3	-1%
COc1ccc(-c2cn(Cc3ccc(C(=O)c4ccccc4)cc3)nn2)cc1	/	?	4	2%	-14	-14%
COc1ccccc1N1C(=O)NC(=O)C2(Cc3cc(C)ccc3N(C)C2)C1=O (stereo unspecified)	-2%	-5%	-124*	0%	0	-3%
Nc1n[nH]c(N)c1N=Nc1ccc2c(c1)OCO2	7%	?	-5	-3%	11	-10%
O=[N+]([O-])c1ccc([N+](=O)[O-])c(Nc2ccc(N3CCOCC3)cc2)c1	-2%	?	9	1%	-6	-16%
CCN1CCN(c2ccc(NC(C)=O)cc2Cl)CC1	-1%	-2%	6	3%	-4	1%
CN(C)CCCNCC(=O)Nc1ccc(Cl)cc1C(=O)c1ccccc1	10%	0%	-10	-3%	-14	-1%
Cc1ccc(Nc2nc(N)nc(CCl)n2)c(C)c1	2%	4µM*	-6	0%	1	6%
O=C1c2ccccc2-c2cc3ccccc3cc21	/	2%	13	/	/	-15%
CCOc1ccc(-c2c(C)n(-c3ccc(OCC)cc3)c3[n+]2CCCCC3)cc1	-1%	-17%	-8	1%	-112*	-2%
SMILES	p53 reactivation	uPA surface inh	KCNH2 WT inh	Mm-Cpn inhibitor	KCNH2 3.1 block	ASM inhibitor
COc1ccc(-c2ccccc2[C@H]2[C@@H]3C=CC[C@@H](C)[C@@H]3C(=O)N2Cc2ccccc2)cc1	-5%	?	-12	-1%	-6	-9%
Fc1ccc(C(OCCN2CCCC2)c2ccc(Br)cc2)cc1 (stereo unspecified)	-3%	-6%	?	-1%	-72*	1%
CCCCCn1c(=O)c(C(=O)NCc2ccncc2)c(O)c2ccccc21	?	-6%	-75*	0%	-13	-12%
Cn1ncnc2c(=O)n(C)c(=O)nc1-2	-69%	1.1µM*	-3	0%	-17	2%
COC(=O)c1ccc(N2C(=O)CC(N3CCC(n4c(=O)[nH]c5ccccc54)CC3)C2=O)cc1 (stereo unspecified)	1%	-1%	3	3%	0	0%
CC(C)(C)C(=O)Nc1ccc(-c2csnn2)cc1	6%	?	0	-20%	6	5%
c1ccc(CCCN2CCN(CCOC(c3ccccc3)c3ccccc3)CC2)cc1	/	?	?	/	-117*	2%
C=C1C(=O)[C@@]23[C@H](O)C[C@@H]4C(C)(C)CC[C@H](O)[C@@]4(C)[C@@H]2CC[C@@H]1[C@H]3O	-14%	?	-1	0%	33	1%
CCN(CC)C(=O)c1ccc(NC(=O)c2cccc(S(=O)(=O)N3CCN(Cc4ccccc4)CC3)c2)cc1	0%	?	-1	-1%	-7	0%
Cc1ccc(-n2ncc3c(=O)n(CC(=O)NCc4ccco4)cnc32)cc1C	-5%	?	0	-7%	-85*	-2%
CCOC(=O)C1(CCc2ccccc2)CCN(Cc2ccc3c(c2)OCCO3)CC1	2%	-2%	-43	0%	-113*	2%
COc1ccc(-c2c([C@H]3[C@H]4C=CC[C@@H](C)[C@@H]4C(=O)N3Cc3ccccc3)ccc3ccccc23)cc1OC	-1%	?	5	-9%	-36	-11%
Cc1ccc(NS(=O)(=O)c2cccc(C(=O)NC3CCN(Cc4ccccc4)CC3)c2)c(C)c1	/	?	-2	/	-102*	1%
Cc1ccc(OP(=O)(NCc2ccccc2)Oc2ccc(C)cc2)cc1	6%	11%	-12	0%	-87*	-3%
COc1ccc(CN2Cc3cnnn3-c3ccccc3C2C#N)cc1 (stereo unspecified)	/	5.6µM*	1	/	-42	1%
C#CCN1CCN(c2ccc(F)cc2)CC1	-3%	-1%	3	0%	-12	1%
N#CC1c2ccccc2-n2nncc2CN1Cc1cc(Cl)cc(Cl)c1 (stereo unspecified)	/	4.5µM*	-9	/	-6	-3%
COc1ccc(O)c(/C=N/NC(=S)Nc2cccnc2)c1	-1%	11µM*	-6	-4%	-6	15%
